The values below come from PubChem BioAssay (NCATS).

A number with no mark means an inactive call. Results filed as inconclusive are left out. Calls of active or inactive are those of the source. Unless noted, calls come from the whole dose curve; as a rule, active = well fitted curve in the direction sought with a large enough effect; inconclusive = small, poorly fitted or top-dose-only effect, or another doubt; inactive = no such curve, though single readings can be large; an effect the other way counts as inactive or inconclusive.

Test [1] in a line: Drug repurposing screens with cells derived from glioblastoma tumor samples (AID 1345199). For activity, negative = cell killing: % is set by controls: 0 for no effect and ±100 for the full control effect. Note: nearly all actives have a fitted effect of over 40% in size. Note: potency is the fitted concentration of half-maximal effect. Particulars: GBM patient neurospheres viability, ATP luminescence, 48 h. Put shortly:
(§1)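 Primary testing used CD133+ neurospheres from four GBM patients, seven concentrations, 48 h exposure and ATP-based viability; confirmation added three slower-growing patient lines.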

In a further test the test system is astro (control astrocytes). The description is as above. Conditions: viability, ATP luminescence, 48 h; series mostly up to 45.9 µM. The procedure, abridged: as §1
The next test relates to OV90. Nature of the test: Primary qHTS to identify gynecologic anti-cancer compounds using libraries of approved drugs and bioactive compounds (AID 1345084). Note: nearly all actives have a fitted effect of over 55% in size. Note: potency is the fitted concentration of half-maximal effect. Particulars: Gynecologic cancer cell panel viability, ATPlite luminescence, 48 h; series mostly up to 57.5 µM. Put shortly: (§2)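 Cell viability after 48 h drug treatment, ATPlite luminescence readout; five doses.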
In another test the test system is Tov112D. The test is described as above. Particulars: Gynecologic cancer cell panel viability, ATPlite luminescence, 48 h; series mostly up to 57.5 µM. The procedure, abridged:
as §2

Test [2] is described as follows: qHTS assay to identify inhibitors of the type 1 interferon - major histocompatibility complex class I in skeletal muscle: Counter screen cell viability and HiBit confirmation (AID 1347412). Note: potency is the fitted concentration of half-maximal effect; nearly all actives have a fitted effect of over 60% in size. Conditions: iHSKM muscle cells + IFN-b, HiBiT or CellTiter-Glo, 24 h; Potency: HiBiT unless noted; Viability, at 45.9 µM (top of the series). Put shortly:
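Myoblasts (C25cl48, HLA-B HiBiT) seeded in medium without dexamethasone, IFN-b 4 ng/ml added except unstimulated columns; 1 hr later compounds pinned (12-pt 1:3, top 46 uM final). Incubated 24 hrs, lysed 10 min, luminescence measured.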

Test [3] addresses Nuclear receptor subfamily 1 group I member 2 (Rattus norvegicus) (UniProt Q9R1A7). In words: qHTS assay for small molecule activators of the rat pregnane X receptor (rPXR) signaling pathway (AID 651751; call rule not given here; note: 0% is about no effect). Conditions: rPXR reporter cells, luciferase (One-Glo), 24 h.
Test [4] in a line: qHTS assay for small molecule activators of the human pregnane X receptor (PXR) signaling pathway (AID 720659; call rule not given here; note: 0% is about no effect). Particulars: DPX-2 HepG2 CYP3A4-luciferase, 24 h; series mostly up to 92.3 µM.
The subject of a further test is PA-1. Nature of the test: Primary qHTS to identify gynecologic anti-cancer compounds using libraries of approved drugs and bioactive compounds (AID 1345084). Note: nearly all actives have a fitted effect of over 55% in size. Note: potency is the fitted concentration of half-maximal effect. Conditions: Gynecologic cancer cell panel viability, ATPlite luminescence, 48 h; series mostly up to 57.5 µM. Put shortly:
as §2
For orientation: qHTS replaces the single test concentration by a dilution series.

For another test, the system named is SKOV3. The test is described as above. Particulars: Gynecologic cancer cell panel viability, ATPlite luminescence, 48 h; series mostly up to 57.5 µM. Put shortly: as §2
Another test deals with Tov-21-G. The description is as above. Conditions: Gynecologic cancer cell panel viability, ATPlite luminescence, 48 h; series mostly up to 57.5 µM. Put shortly:
as §2
(Cellular ATP, detected with luciferase, serves as a proxy for viable cell number.)

Setting [5] is: at 45.9 µM (top of the series), tumour line B.
Setting [6] is: at 46.1 µM (top of the series), tumour line C.
Setting [7] is: at 45.9 µM (top of the series), tumour line D.

Sequence of Nuclear receptor subfamily 1 group I member 2 (Rattus norvegicus) (Q9R1A7 whole entry, looked up): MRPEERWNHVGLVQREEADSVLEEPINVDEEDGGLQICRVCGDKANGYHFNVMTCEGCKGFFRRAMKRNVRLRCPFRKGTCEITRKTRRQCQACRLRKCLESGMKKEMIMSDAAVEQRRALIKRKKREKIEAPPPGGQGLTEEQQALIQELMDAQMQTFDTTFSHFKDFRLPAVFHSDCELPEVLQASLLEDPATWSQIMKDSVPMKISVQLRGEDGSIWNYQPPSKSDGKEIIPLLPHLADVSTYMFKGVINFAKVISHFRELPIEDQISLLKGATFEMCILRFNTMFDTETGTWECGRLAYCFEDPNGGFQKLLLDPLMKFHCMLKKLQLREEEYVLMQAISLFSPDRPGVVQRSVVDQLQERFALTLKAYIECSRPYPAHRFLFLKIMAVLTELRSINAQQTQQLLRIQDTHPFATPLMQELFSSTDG

For `CC(C)C[C@H]1C(=O)N2CCC[C@H]2[C@]2(O)O[C@](NC(=O)[C@@H]3C=C4c5cccc6[nH]c(Br)c(c56)C[C@H]4N(C)C3)(C(C)C)C(=O)N12`, the activity, negative = cell killing in test [1] (setting [5]) is -7.46%; in test [1] (setting [6]), 12.4%. Moreover, the Potency in test [1] (tumour line A) is 2.24 µM (active). Moreover, in the test with astro, the Potency entry is “inactive”.
As to `COc1cccc2c1C(=O)c1c(O)c3c(c(O)c1C2=O)C[C@@](O)(C(C)=O)C[C@@H]3O[C@H]1C[C@H](N)[C@H](O)[C@H](C)O1`, the Potency was 1.26 µM (active) in the test with OV90, 0.398 µM (active) in the test with Tov112D, 1.12 µM (active) with astro and 0.442 µM (active) in test [2]. Besides, the max response in test [3] was -12.1%. In test [4], the outcome was inactive.
With `CCCCCCCCCCCCCCCC[N+](C)(C)CCN(Cc1ccc(OC)cc1)c1ncccn1`, the Potency in the test with PA-1 was 15.8 µM (active); in the test on SKOV3 it was 20 µM (active); in the test on Tov112D, 20 µM (active); in test [1] (tumour line A), 8.91 µM (active); in test [1] (tumour line B), 14.1 µM (active). The activity, negative = cell killing in test [1] (at 20 µM (top of the series), tumour line C) was -23.1%.
Consider `CCCCC(CC)CN=C(N)NC(N)=NCCCCCCN=C(N)NC(N)=NCC(CC)CCCC` (configuration not stated), for which the Potency was 20 µM (active) in the test with OV90; 10 µM (active) in the test on PA-1; 17.8 µM (active) with Tov-21-G; 11.2 µM (active) in the test with astro; 22.2 µM [Viability] (active) in [2].
On to `C[C@]12CC[C@@H]3c4ccc(O)cc4CC[C@H]3[C@@H]1CC[C@@H]2O`, for which the activity, negative = cell killing in test [1] (setting [5]) was -16.2%; in test [1] (setting [6]), -20.5%. The Potency in test [1] (tumour line A) is 31.6 µM (active).
For `CCCC1O[C@@H]2C[C@H]3[C@@H]4CCC5=CC(=O)C=C[C@]5(C)[C@H]4[C@@H](O)C[C@]3(C)[C@]2(C(=O)CO)O1` (some centres not stated), the activity, negative = cell killing in [1] (setting [5]) was -17.2%; in [1] (setting [7]), -5.46%; in [1] (setting [6]), -20.2%. In the test on astro, the Potency entry is “inactive”.
Take `O=C1CCC(c2ccc(-n3ccnc3)cc2)=NN1`: the activity, negative = cell killing in test [1] (setting [5]) is -6.09%; in test [1] (setting [7]), -6.36%; in [1] (setting [6]) it was -27.3%. The Potency result in the test on astro is “inactive”.
For the compound `CCOc1ccc2nc3cc(N)ccc3c(N)c2c1`, the Potency result in the test with Tov-21-G and in the test on astro was “inactive” throughout. The activity, negative = cell killing in [1] (setting [5]) was -17.9%; in test [1] (setting [7]), -30.3%; in [1] (at 46 µM (top of the series), tumour line A), -14.8%; in test [1] (setting [6]), 1.93%.
As for `N[C@H](CO)C(=O)O`, the activity, negative = cell killing in [1] (setting [5]) was 4.31%; in test [1] (setting [7]), -24.3%; in test [1] (setting [6]), 2.37%. The Potency result in the test with astro was “inactive”.
